# Assay results reported in the supplement of paper PMC12636033.
# ± gives the standard deviation of the averaged measurements. Whole data set: some 33,000 sequences, median “E-score (rank enrichment, -0.5 to 0.5)” near -0.0075, cut for the highest 2% near 0.23. The list comes from a sample in which the highest values are over-represented; it also holds similar and randomly drawn sequences.
# System: WT Max(13-93) synthetic (M65Nle)
# Experiment: PBM 8-mer E-score (E-score (rank enrichment, -0.5 to 0.5)); higher = stronger preferential binding
# Description: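 Protein binding microarray (universal PBM chip covering all 10-mers in fixed probe flanks) with chemically synthesized human Max(13-93) bHLH-LZ analogs (not full-length Max) bearing noncanonical residues (hArg, Tha, Aib, Nle at 65) and aromatic Cys staples. Read-out per 8-mer (and its reverse complement): E-score (rank-based enrichment, -0.5 to 0.5) and Z-score of median probe intensity.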
row,Sequence,PBM 8-mer E-score
1,AAATTATC,0.158 ± 0.031
2,CAGCATGC,0.237 ± 0.04
3,AGGGTAGA,-0.0604 ± 0.015
4,AACCATTC,0.0337 ± 0.04
5,CAGTACAC,0.0197 ± 0.13
6,ATTTCGTC,0.242 ± 0.011
7,AATCTGTC,0.0805 ± 0.0072
8,CAGAGGTA,0.0024 ± 0.058
9,CCGACTCA,-0.185 ± 0.0089
10,CTGACACA,-0.0349 ± 0.034
11,AAGCGTAG,-0.0452 ± 0.033
12,ACTGCATA,0.0165 ± 0.043
13,ACAATGTC,0.108 ± 0.095
14,CCGTGCCA,-0.0364 ± 0.14
15,CATGTGCC,0.327 ± 0.011
16,AAAAGGGG,0.0924 ± 0.053
17,CAGTGCGA,-0.0198 ± 0.16
18,AATTCATG,0.132 ± 0.0098
19,AACAAATA,0.235 ± 0.039
20,GCGCTAAC,-0.0628 ± 0.026
21,CAATGTAC,0.0304 ± 0.16
22,AATTAAAG,0.184 ± 0.068
23,CGAATAAA,0.0742 ± 0.027
24,AACACGTA,0.189 ± 0.04
25,CGCATGCG,0.277 ± 0.018
26,AGCTAATG,-0.0403 ± 0.0067

row,Sequence,PBM 8-mer E-score
1,AGTCTGTG,-0.264 ± 0.097
2,CCCTATTC,0.0618 ± 0.016
3,AAATCCAC,0.116 ± 0.058
4,TATGCTGA,-0.0828 ± 0.1
5,GAAATCAA,0.138 ± 0.029
6,GTGAAACA,0.0563 ± 0.012
7,CCTTTGCG,0.00668 ± 0.0019
8,CCCTCCCA,0.262 ± 0.0086
9,AAAGTATT,0.118 ± 0.043
10,CCCTCCTC,-0.0364 ± 0.059
11,ACGTGCAA,0.3 ± 0.035
12,ACCATTCC,0.00607 ± 0.099
13,ACTAGGTA,0.102 ± 0.04
14,CATTCATA,0.243 ± 0.071
15,AACGCGTC,-0.0583 ± 0.0094
16,GGTATCTA,0.0126 ± 0.011
17,ATAACACG,0.307 ± 0.0054
18,TGACCCAA,0.106 ± 0.036
19,ACCCACGC,0.113 ± 0.11
20,AATGACAA,0.296 ± 0.089
21,CTTGCAGC,-0.155 ± 0.06
22,AAAACATA,0.0863 ± 0.034
23,GGGGGTCA,-0.172 ± 0.1
24,ATGAAAAA,0.158 ± 0.13
25,AGTCTGGG,-0.106 ± 0.13
26,CAATAATC,0.00647 ± 0.1

row,Sequence,PBM 8-mer E-score
1,AAACACGC,0.24 ± 0.054
2,AAATCCAG,-0.00945 ± 0.12
3,TAACTATA,0.259 ± 0.13
4,GAAAATGA,0.0385 ± 0.12
5,CGTCGAAG,-0.152 ± 0.018
6,ATATCGGG,0.19 ± 0.03
7,CAAATCGA,-0.0111 ± 0.037
8,CATGCAAC,0.287 ± 0.054
9,GTGAACAA,0.114 ± 0.0024
10,CATAACAG,0.125 ± 0.021
11,GGCGGGAA,0.0202 ± 0.047
12,GTGCCACA,-0.00257 ± 8.5e-05
13,CAACCGGC,-0.263 ± 0.061
14,AAACCCTA,0.253 ± 0.042
15,GTTGATTA,0.2352 ± 0.0022
16,CGATATAC,0.0759 ± 0.16
17,AGGGGTCC,-0.221 ± 0.0076
18,CATGCTGC,0.183 ± 0.089
19,ATCCATCG,-0.21 ± 0.014
20,CAGCACCA,-0.0907 ± 0.0017
21,AAAACATG,0.28 ± 0.024
22,ATGTGTTC,0.106 ± 0.0063
23,CATATACA,0.271 ± 0.067
24,AGGACGGG,-0.111 ± 0.0023
25,ATCCCTAC,0.0174 ± 0.027
26,CTATTCAC,-0.0152 ± 0.017

row,Sequence,PBM 8-mer E-score
1,TGGAAAAA,0.0641 ± 0.057
2,TCATGCGA,0.034 ± 0.055
3,CCTACTGC,-0.0303 ± 0.015
4,ACATAAAT,0.249 ± 0.026
5,AACCATGA,0.145 ± 0.028
6,ATCATGTA,0.169 ± 0.004
7,GTTTAAAA,0.0508 ± 0.026
8,CACGACCC,-0.0381 ± 0.027
9,AAGTATAA,0.225 ± 0.069
10,ACATGTTG,0.239 ± 0.012
11,TGTAAAAA,0.248 ± 0.099
12,ATATGTTA,0.284 ± 0.051
13,CGACCCAG,-0.168 ± 0.1
14,CAAGACAA,0.123 ± 0.084
15,CATGCTGG,0.314 ± 0.04
16,ATTCGATA,0.0933 ± 0.11
17,CCGTGCAA,-0.0752 ± 0.025
18,ACAGTATC,0.235 ± 0.0095
19,CACATGTC,0.186 ± 0.026
20,GTTACATA,0.113 ± 0.0025
21,TAAGTTGA,0.0328 ± 0.044
22,CTATAAGA,0.00621 ± 0.13
23,ATTTGTTC,0.241 ± 0.11
24,ACGTGGAG,0.338 ± 0.049
25,AAGTGTCT,-0.104 ± 0.07
26,AGACAGCG,-0.103 ± 0.063

row,Sequence,PBM 8-mer E-score
1,ATCCCTCC,0.0287 ± 0.088
2,CTATATGC,0.168 ± 0.083
3,AACATAAA,0.225 ± 0.066
4,ATAATTAT,0.239 ± 0.0049
5,AACCATGC,0.162 ± 0.018
6,AACACGCG,0.3 ± 0.08
7,CACGCGAA,0.0737 ± 0.06
8,TGTATTAA,0.173 ± 0.026
9,GATAATAA,0.137 ± 0.092
10,AATTATCA,0.273 ± 0.083
11,CCCGGAAG,-0.252 ± 0.034
12,CCCACGCG,0.31 ± 0.011
13,CACGCCTG,0.0753 ± 0.081
14,ATCATCAT,0.245 ± 0.026
15,AATTTATA,0.301 ± 0.057
16,ATGCTTTC,0.174 ± 0.051
17,GACGAGTA,0.0201 ± 0.095
18,ACAACACG,0.261 ± 0.034
19,AGATGCAA,0.152 ± 0.13
20,GGACTGCA,-0.017 ± 0.043
21,AATGTTGA,-0.0484 ± 0.091
22,ACAATACA,0.106 ± 0.079
23,ATGTTCAC,-0.109 ± 0.027
24,ACAGCAGT,-0.155 ± 0.016
25,GGCACATA,-0.00374 ± 0.019
26,AGGTTTTG,0.0094 ± 0.025

row,Sequence,PBM 8-mer E-score
1,ATGTTTAG,0.278 ± 0.063
2,AAAAATGA,0.2619 ± 0.0016
3,CCCTTTGC,-0.0228 ± 0.044
4,ATCATAAG,0.172 ± 0.039
5,GGCTGGCA,-0.311 ± 0.1
6,GCATAGTA,0.0884 ± 0.0015
7,AAAATCAA,0.0163 ± 0.098
8,CTATCTCC,-0.00138 ± 0.076
9,ATTAGGCG,-0.0541 ± 0.021
10,GTTGTCTA,0.224 ± 0.094
11,AATGTAAT,0.12 ± 0.11
12,CTGCATGA,-0.175 ± 0.057
13,CCCCTCCC,0.239 ± 0.16
14,AAGGACAA,-0.103 ± 0.0038
15,CAAAACAA,0.129 ± 0.06
16,ATTACTAG,-0.00575 ± 0.14
17,ACAACACC,0.158 ± 0.0054
18,CCTCGCGA,-0.00258 ± 0.05
19,AAGCTCAT,-0.131 ± 0.098
20,ACACATGA,0.186 ± 0.036
21,CACCCTTA,0.118 ± 0.056
22,GACCCGAA,-0.196 ± 0.14
23,CGCCCGTC,-0.106 ± 0.034
24,GACCTTAC,-0.127 ± 0.056
25,AAAGCGGT,0.0199 ± 0.011
26,CCTTTTTA,0.171 ± 0.029

row,Sequence,PBM 8-mer E-score
1,ATTTACCG,0.17 ± 0.0023
2,TCATATAA,0.15 ± 0.064
3,GATGTGCC,-0.0199 ± 0.084
4,CGAGAACC,-0.00648 ± 0.079
5,CTGATTAA,0.192 ± 0.081
6,ACGTCGAC,0.0127 ± 0.076
7,ATATATGC,0.0949 ± 0.049
8,CAATAAAC,0.139 ± 0.04
9,GCCCACCC,0.206 ± 0.017
10,AACGTAAA,0.198 ± 0.065
11,CGGCCAGA,-0.212 ± 0.006
12,GACACAAA,0.24 ± 0.048
13,GCGGCCGA,-0.21 ± 0.09
14,CACCTTCA,-0.109 ± 0.0089
15,CAGGATTC,-0.0901 ± 0.04
16,GTGGAGTA,-0.0124 ± 0.029
17,CAAACCTA,0.0613 ± 0.11
18,TACACAAA,0.0928 ± 0.018
19,CCATGTAA,0.0612 ± 0.026
20,AATATGCG,0.0644 ± 0.011
21,AAACCAGC,-0.182 ± 0.12
